{"source": "the supplement of paper PMC10037445", "key": {"RAW-Dual [1]": {"system": "RAW-Dual", "test": "NF-kB SEAP reporter activity, fold change vs agonist alone; cytotoxicity flag (confluency mask): cytotoxic (confluency <70% of control); higher = enhanced NF-kB activity", "procedure,_shortened": "(§1)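 Cytotoxic wells were those whose IncuCyte confluency was below 70% of agonist controls in both mask sets. The cells were RAW-Dual macrophages at 50,000 cells/well in DMEM on 384-well plates, dosed with 50 nL of library stock by pin tool, stimulated with a PRR agonist 1 h later, and kept at 37 °C, 5% CO2 for 20 hours. IRF and NF-κB reporter activity, as fold change over agonist-alone wells, came from supernatant read by QuantiLuc luminescence and QuantiBlue absorbance, respectively.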"}, "RAW-Dual [2]": {"system": "RAW-Dual", "test": "NF-kB SEAP reporter activity, fold change vs agonist alone; higher = enhanced NF-kB activity", "settings": "library stock concentration (final ~1000-fold dilution): 10 mM", "procedure,_shortened": "as §1"}, "RAW-Dual [3]": {"system": "RAW-Dual", "test": "NF-kB SEAP reporter activity, fold change vs agonist alone; cytotoxicity flag (confluency mask): not cytotoxic; higher = enhanced NF-kB activity", "procedure,_shortened": "as §1"}, "[4]": {"settings": "agonist: ODN 1826 (TLR9) 0.5 ug/mL"}, "[5]": {"settings": "agonist: Pam2CSK4 (TLR2/6) 0.1 ug/mL"}, "[6]": {"settings": "agonist: Pam3CSK4 (TLR2/1) 0.1 ug/mL"}, "[7]": {"settings": "cytotoxicity flag (confluency mask): cytotoxic (confluency <70% of control), agonist: Imiquimod (TLR7) […]"}, "[8]": {"settings": "cytotoxicity flag (confluency mask): cytotoxic (confluency <70% of control), agonist: MPLA (TLR4) […]"}, "[9]": {"settings": "cytotoxicity flag (confluency mask): not cytotoxic, agonist: Imiquimod (TLR7) […]"}, "[10]": {"settings": "cytotoxicity flag (confluency mask): not cytotoxic, agonist: MPLA (TLR4) […]"}}, "note": "The full ranking holds about 2,900 compounds; the median of “NF-kB SEAP reporter activity, fold change vs agonist alone” is about 0.99, and the highest 2% start at about 2.6. This excerpt belongs to a sample that is enriched for the highest values."}
{"smiles": "NS(=O)(=O)OC[C@H]1C[C@@H](Nc2ccnc3cc(-c4cccc(SC(F)(F)F)c4)nn23)[C@H](O)[C@@H]1O", "note": "(library stock concentration (final ~1000-fold dilution): 10 mM)", "values": [{"measurement": "NF-kB SEAP reporter activity", "setting": "RAW-Dual [1]; agonist: LPS (TLR4) 0.1 ug/mL", "value": 0.308}, {"measurement": "NF-kB SEAP reporter activity", "setting": "RAW-Dual [1]; [4]", "value": 0.19}, {"measurement": "NF-kB SEAP reporter activity", "setting": "RAW-Dual [1]; [5]", "value": 0.0814}, {"measurement": "NF-kB SEAP reporter activity", "setting": "RAW-Dual [1]; [6]", "value": 0.152}]}
{"smiles": "NS(=O)(=O)OC[C@H]1C[C@@H](Nc2ccnc3cc(-c4cccc(SC(F)(F)F)c4)nn23)[C@H](O)[C@@H]1O", "values": [{"measurement": "NF-kB SEAP reporter activity", "setting": "RAW-Dual [2]; [7]", "value": 0.145}, {"measurement": "NF-kB SEAP reporter activity", "setting": "RAW-Dual [2]; [8]", "value": 0.255}]}
{"smiles": "CCNC(=O)[C@]12CCC(C)(C)C[C@H]1[C@H]1C(=O)C=C3[C@@]4(C)C=C(C#N)C(=O)C(C)(C)[C@@H]4CC[C@@]3(C)[C@]1(C)CC2", "note": "(library stock concentration (final ~1000-fold dilution): 10 mM)", "values": [{"measurement": "NF-kB SEAP reporter activity", "setting": "RAW-Dual [3]; agonist: LPS (TLR4) 0.1 ug/mL", "value": 0.324}, {"measurement": "NF-kB SEAP reporter activity", "setting": "RAW-Dual [3]; [4]", "value": 0.193}, {"measurement": "NF-kB SEAP reporter activity", "setting": "RAW-Dual [3]; [5]", "value": 0.0804}, {"measurement": "NF-kB SEAP reporter activity", "setting": "RAW-Dual [3]; [6]", "value": 0.173}]}
{"smiles": "CCNC(=O)[C@]12CCC(C)(C)C[C@H]1[C@H]1C(=O)C=C3[C@@]4(C)C=C(C#N)C(=O)C(C)(C)[C@@H]4CC[C@@]3(C)[C@]1(C)CC2", "values": [{"measurement": "NF-kB SEAP reporter activity", "setting": "RAW-Dual [2]; [9]", "value": 0.15}, {"measurement": "NF-kB SEAP reporter activity", "setting": "RAW-Dual [2]; [10]", "value": 0.256}]}
{"smiles": "CC(O)C(=O)O.CN1CCN(c2ccc3nc(-c4c(N)c5c(F)cccc5[nH]c4=O)[nH]c3c2)CC1", "note": "(library stock concentration (final ~1000-fold dilution): 10 mM)", "values": [{"measurement": "NF-kB SEAP reporter activity", "setting": "RAW-Dual [1]; agonist: LPS (TLR4) 0.1 ug/mL", "value": 0.341}, {"measurement": "NF-kB SEAP reporter activity", "setting": "RAW-Dual [1]; [4]", "value": 0.18}, {"measurement": "NF-kB SEAP reporter activity", "setting": "RAW-Dual [1]; [5]", "value": 0.15}, {"measurement": "NF-kB SEAP reporter activity", "setting": "RAW-Dual [1]; [6]", "value": 0.219}]}
{"smiles": "CC(O)C(=O)O.CN1CCN(c2ccc3nc(-c4c(N)c5c(F)cccc5[nH]c4=O)[nH]c3c2)CC1", "values": [{"measurement": "NF-kB SEAP reporter activity", "setting": "RAW-Dual [2]; [7]", "value": 0.335}, {"measurement": "NF-kB SEAP reporter activity", "setting": "RAW-Dual [2]; [8]", "value": 0.591}]}
{"smiles": "C=C(CC(=O)OCCCCCCCC)C(=O)O", "note": "(library stock concentration (final ~1000-fold dilution): 10 mM)", "values": [{"measurement": "NF-kB SEAP reporter activity", "setting": "RAW-Dual [3]; agonist: LPS (TLR4) 0.1 ug/mL", "value": 0.76}, {"measurement": "NF-kB SEAP reporter activity", "setting": "RAW-Dual [3]; [4]", "value": 0.641}, {"measurement": "NF-kB SEAP reporter activity", "setting": "RAW-Dual [3]; [5]", "value": 0.455}, {"measurement": "NF-kB SEAP reporter activity", "setting": "RAW-Dual [3]; [6]", "value": 0.645}]}
{"smiles": "C=C(CC(=O)OCCCCCCCC)C(=O)O", "values": [{"measurement": "NF-kB SEAP reporter activity", "setting": "RAW-Dual [2]; [9]", "value": 0.711}, {"measurement": "NF-kB SEAP reporter activity", "setting": "RAW-Dual [2]; [10]", "value": 0.955}]}
{"smiles": "NCC(O)(c1ccc(Cl)cc1)c1ccc(-c2cn[nH]c2)cc1", "note": "(configuration not stated) (library stock concentration (final ~1000-fold dilution): 10 mM)", "values": [{"measurement": "NF-kB SEAP reporter activity", "setting": "RAW-Dual [3]; agonist: LPS (TLR4) 0.1 ug/mL", "value": 0.342}, {"measurement": "NF-kB SEAP reporter activity", "setting": "RAW-Dual [3]; [4]", "value": 0.435}, {"measurement": "NF-kB SEAP reporter activity", "setting": "RAW-Dual [3]; [5]", "value": 0.236}, {"measurement": "NF-kB SEAP reporter activity", "setting": "RAW-Dual [3]; [6]", "value": 0.327}]}
{"smiles": "NCC(O)(c1ccc(Cl)cc1)c1ccc(-c2cn[nH]c2)cc1", "note": "(configuration not stated)", "values": [{"measurement": "NF-kB SEAP reporter activity", "setting": "RAW-Dual [2]; [9]", "value": 0.966}, {"measurement": "NF-kB SEAP reporter activity", "setting": "RAW-Dual [2]; [10]", "value": 0.527}]}
{"smiles": "CN1C(=N)NC(C)(c2cc(NC(=O)c3ccc(F)cn3)ccc2F)CS1(=O)=O.O=C(O)C(F)(F)F", "note": "(configuration not stated)", "values": [{"measurement": "NF-kB SEAP reporter activity", "setting": "RAW-Dual [2]; [9]", "value": 0.873}, {"measurement": "NF-kB SEAP reporter activity", "setting": "RAW-Dual [2]; [10]", "value": 0.781}]}
{"smiles": "CN1C(=N)NC(C)(c2cc(NC(=O)c3ccc(F)cn3)ccc2F)CS1(=O)=O.O=C(O)C(F)(F)F", "note": "(configuration not stated) (library stock concentration (final ~1000-fold dilution): 10 mM)", "values": [{"measurement": "NF-kB SEAP reporter activity", "setting": "RAW-Dual [3]; agonist: LPS (TLR4) 0.1 ug/mL", "value": 0.826}, {"measurement": "NF-kB SEAP reporter activity", "setting": "RAW-Dual [3]; [4]", "value": 0.731}, {"measurement": "NF-kB SEAP reporter activity", "setting": "RAW-Dual [3]; [5]", "value": 0.823}, {"measurement": "NF-kB SEAP reporter activity", "setting": "RAW-Dual [3]; [6]", "value": 0.856}]}
{"smiles": "O=C(OCC1OC(OC(=O)c2cc(O)c(O)c(OC(=O)c3cc(O)c(O)c(O)c3)c2)C(OC(=O)c2cc(O)c(O)c(OC(=O)c3cc(O)c(O)c(O)c3)c2)C(OC(=O)c2cc(O)c(O)c(OC(=O)c3cc(O)c(O)c(O)c3)c2)C1OC(=O)c1cc(O)c(O)c(OC(=O)c2cc(O)c(O)c(O)c2)c1)c1cc(O)c(O)c(OC(=O)c2cc(O)c(O)c(O)c2)c1", "note": "(configuration not stated) (library stock concentration (final ~1000-fold dilution): 10 mM)", "values": [{"measurement": "NF-kB SEAP reporter activity", "setting": "RAW-Dual [3]; agonist: LPS (TLR4) 0.1 ug/mL", "value": 1.25}, {"measurement": "NF-kB SEAP reporter activity", "setting": "RAW-Dual [3]; [4]", "value": 0.116}, {"measurement": "NF-kB SEAP reporter activity", "setting": "RAW-Dual [3]; [5]", "value": 1.04}, {"measurement": "NF-kB SEAP reporter activity", "setting": "RAW-Dual [3]; [6]", "value": 0.185}]}
{"smiles": "O=C(OCC1OC(OC(=O)c2cc(O)c(O)c(OC(=O)c3cc(O)c(O)c(O)c3)c2)C(OC(=O)c2cc(O)c(O)c(OC(=O)c3cc(O)c(O)c(O)c3)c2)C(OC(=O)c2cc(O)c(O)c(OC(=O)c3cc(O)c(O)c(O)c3)c2)C1OC(=O)c1cc(O)c(O)c(OC(=O)c2cc(O)c(O)c(O)c2)c1)c1cc(O)c(O)c(OC(=O)c2cc(O)c(O)c(O)c2)c1", "note": "(configuration not stated)", "values": [{"measurement": "NF-kB SEAP reporter activity", "setting": "RAW-Dual [2]; [9]", "value": 0.144}, {"measurement": "NF-kB SEAP reporter activity", "setting": "RAW-Dual [2]; [10]", "value": 0.319}]}
